Assay results taken from the supplement of paper PMC9492666.
Counter-ions that a name gives are not always drawn.

How the values were obtained:
HCC1937 = experiment: relative cell viability, compound + erastin, vs DMSO (fraction of DMSO control); higher = less growth inhibition; conditions: 72 h
MDA-MB-231 = experiment: as above; conditions: 72 h
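Also: viability read by CCK-8 kit in 96-well plates, part of a combination screen pairing lipid-metabolism-targeting compounds with erastin.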

SMILES	relative cell viability (HCC1937)	relative cell viability (MDA-MB-231)
O=C(Nc1cccnc1)N1CCC(Cc2cccc(Oc3ccc(C(F)(F)F)cn3)c2)CC1 + CCOc1ccccc1-n1c(C(C)N2CCN(C(=O)COc3ccc(Cl)cc3)CC2)nc2ccccc2c1=O [erastin]	0.663	0.374
Cn1nc(C(=O)N(Cc2ccccc2)Cc2ccc(C(=O)O)cc2)c2c1-c1cc(Cl)ccc1OC2 [Nidufexor] + CCOc1ccccc1-n1c(C(C)N2CCN(C(=O)COc3ccc(Cl)cc3)CC2)nc2ccccc2c1=O [erastin]	0.638	0.771
CC(C)(Oc1ccc(CCNC(=O)c2ccc(Cl)cc2)cc1)C(=O)O [Bezafibrate] + CCOc1ccccc1-n1c(C(C)N2CCN(C(=O)COc3ccc(Cl)cc3)CC2)nc2ccccc2c1=O [erastin]	0.736	0.937
CCCc1c(-c2ccccc2)[nH]n(-c2ccccn2)c1=O [APX-115 free base] + CCOc1ccccc1-n1c(C(C)N2CCN(C(=O)COc3ccc(Cl)cc3)CC2)nc2ccccc2c1=O [erastin]	0.615	0.625
NC(CO)C(=O)O (racemic) [DL-Serine] + CCOc1ccccc1-n1c(C(C)N2CCN(C(=O)COc3ccc(Cl)cc3)CC2)nc2ccccc2c1=O [erastin]	0.667	0.62
C=CC[S+]([O-])C[C@H](N)C(=O)O (stereo partly drawn) [Alliin] + CCOc1ccccc1-n1c(C(C)N2CCN(C(=O)COc3ccc(Cl)cc3)CC2)nc2ccccc2c1=O [erastin]	0.864	0.778
O=C(NNc1ccccc1)c1ccncc1 [PluriSln 1] + CCOc1ccccc1-n1c(C(C)N2CCN(C(=O)COc3ccc(Cl)cc3)CC2)nc2ccccc2c1=O [erastin]	0.518	0.696
CC(C)OC(=O)CCC/C=C\C[C@@H]1[C@@H](CC[C@@H](O)CCc2ccccc2)[C@H](O)C[C@@H]1O [Latanoprost] + CCOc1ccccc1-n1c(C(C)N2CCN(C(=O)COc3ccc(Cl)cc3)CC2)nc2ccccc2c1=O [erastin]	1	0.663
CC(C)Cc1ccc([C@H](C)C(=O)O)cc1 [Dexibuprofen] + CCOc1ccccc1-n1c(C(C)N2CCN(C(=O)COc3ccc(Cl)cc3)CC2)nc2ccccc2c1=O [erastin]	0.901	0.642
Cc1c2c(=O)n(-c3ccccc3Cl)[nH]c2cc(=O)n1Cc1ccccn1 + CCOc1ccccc1-n1c(C(C)N2CCN(C(=O)COc3ccc(Cl)cc3)CC2)nc2ccccc2c1=O [erastin]	0.72	0.784
C[C@H](CCCC(C)(C)O)[C@H]1CC[C@H]2[C@@H]3CC=C4C[C@@H](O)CC[C@]4(C)[C@H]3CC[C@]12C [25-Hydroxycholesterol] + CCOc1ccccc1-n1c(C(C)N2CCN(C(=O)COc3ccc(Cl)cc3)CC2)nc2ccccc2c1=O [erastin]	0.745	0.483
O=C(O)CC[C@H](O)C(=O)O [L-2-Hydroxyglutaric acid disodium] + CCOc1ccccc1-n1c(C(C)N2CCN(C(=O)COc3ccc(Cl)cc3)CC2)nc2ccccc2c1=O [erastin]	0.747	0.701
O=C(O)CCCc1cc2cc(Cl)ccc2n1S(=O)(=O)c1ccc2ncsc2c1 [Lanifibranor] + CCOc1ccccc1-n1c(C(C)N2CCN(C(=O)COc3ccc(Cl)cc3)CC2)nc2ccccc2c1=O [erastin]	0.672	0.886
O=C(Nc1cnccc1Cl)N1CCN(Cc2ccc3c(c2)OC(F)(F)O3)CC1 + CCOc1ccccc1-n1c(C(C)N2CCN(C(=O)COc3ccc(Cl)cc3)CC2)nc2ccccc2c1=O [erastin]	0.486	0.646
CCC(=O)Nc1cccc(Oc2nc(Nc3ccc(N4CCN(C)CC4)cc3OC)ncc2Cl)c1 + CCOc1ccccc1-n1c(C(C)N2CCN(C(=O)COc3ccc(Cl)cc3)CC2)nc2ccccc2c1=O [erastin]	0.255	0.795
C[C@@H]1C(=O)O[C@H]2[C@H](O)[C@@]34O[C@@H]5OC(=O)[C@H](O)[C@@]56[C@H](C(C)(C)C)[C@H](O)C(OC3=O)[C@]64[C@@]12O (stereo partly drawn) [Ginkgolide C] + CCOc1ccccc1-n1c(C(C)N2CCN(C(=O)COc3ccc(Cl)cc3)CC2)nc2ccccc2c1=O [erastin]	0.697	0.747
O=C(NCCS(=O)(=O)c1ccc(C(F)(F)F)cn1)c1ccc(Cl)cc1 + CCOc1ccccc1-n1c(C(C)N2CCN(C(=O)COc3ccc(Cl)cc3)CC2)nc2ccccc2c1=O [erastin]	0.511	0.503

SMILES	relative cell viability (HCC1937)	relative cell viability (MDA-MB-231)
C[C@@]12C[C@@H](c3ccoc3)OC(=O)[C@@H]1CC[C@]1(C)[C@H]2[C@@H]2C=C[C@@]1(O)C(=O)O2 [Columbin] + CCOc1ccccc1-n1c(C(C)N2CCN(C(=O)COc3ccc(Cl)cc3)CC2)nc2ccccc2c1=O [erastin]	0.607	0.688
NC(=O)c1cnccn1 [Pyrazinamide] + CCOc1ccccc1-n1c(C(C)N2CCN(C(=O)COc3ccc(Cl)cc3)CC2)nc2ccccc2c1=O [erastin]	0.791	0.948
O=P(O)(O)OC(CO)CO [β-Glycerol phosphate disodium salt pentahydrate] + CCOc1ccccc1-n1c(C(C)N2CCN(C(=O)COc3ccc(Cl)cc3)CC2)nc2ccccc2c1=O [erastin]	0.614	0.527
Cc1cc(SCc2sc(-c3ccc(C(F)(F)F)c(F)c3)nc2C)ccc1OCC(=O)O + CCOc1ccccc1-n1c(C(C)N2CCN(C(=O)COc3ccc(Cl)cc3)CC2)nc2ccccc2c1=O [erastin]	0.849	0.799
COc1ccc([C@@H]2OC[C@H]3[C@@H]2CO[C@@H]3c2ccc(O[C@@H]3O[C@H](CO)[C@@H](O)[C@H](O)[C@H]3O)c(OC)c2)cc1OC [Forsythin] + CCOc1ccccc1-n1c(C(C)N2CCN(C(=O)COc3ccc(Cl)cc3)CC2)nc2ccccc2c1=O [erastin]	0.718	0.754
O=C(ON1C(=O)CCC1=O)N1CCN(C(c2ccc(Cl)cc2)c2ccc(Cl)cc2)CC1 [Cravatt Reagent] + CCOc1ccccc1-n1c(C(C)N2CCN(C(=O)COc3ccc(Cl)cc3)CC2)nc2ccccc2c1=O [erastin]	0.886	0.772
Cc1coc2c1C(=O)C(=O)c1c-2ccc2c(C)cccc12 [Tanshinone I] + CCOc1ccccc1-n1c(C(C)N2CCN(C(=O)COc3ccc(Cl)cc3)CC2)nc2ccccc2c1=O [erastin]	0.226	0.396
CCC(C)(Oc1ccc(C2(c3ccc(OC(C)(CC)C(=O)O)cc3)CCCCC2)cc1)C(=O)O (stereo not drawn) [Clinofibrate] + CCOc1ccccc1-n1c(C(C)N2CCN(C(=O)COc3ccc(Cl)cc3)CC2)nc2ccccc2c1=O [erastin]	0.544	0.325
COc1cc([C@@H]2Oc3c(O)cc([C@H]4Oc5cc(O)cc(O)c5C(=O)[C@@H]4O)cc3[C@H]2CO)ccc1O [Silychristin] + CCOc1ccccc1-n1c(C(C)N2CCN(C(=O)COc3ccc(Cl)cc3)CC2)nc2ccccc2c1=O [erastin]	0.584	0.685
CN(C)CCOC(=O)COc1ccc(Cl)cc1 [Meclofenoxate hydrochloride] + CCOc1ccccc1-n1c(C(C)N2CCN(C(=O)COc3ccc(Cl)cc3)CC2)nc2ccccc2c1=O [erastin]	0.693	0.81
CN(C)c1cccc(-c2c3c(=O)n(-c4ccccc4Cl)[nH]c3cc(=O)n2C)c1 + CCOc1ccccc1-n1c(C(C)N2CCN(C(=O)COc3ccc(Cl)cc3)CC2)nc2ccccc2c1=O [erastin]	0.61	1.23
COc1cc(N2CCN(C)CC2)ccc1Nc1ncc2c(n1)N(C)c1ccccc1C(=O)N2 + CCOc1ccccc1-n1c(C(C)N2CCN(C(=O)COc3ccc(Cl)cc3)CC2)nc2ccccc2c1=O [erastin]	0.365	0.788
Cc1c(C(=O)NN2CCCCC2)nn(-c2ccc(Cl)cc2Cl)c1-c1ccc(Cl)cc1 [Rimonabant] + CCOc1ccccc1-n1c(C(C)N2CCN(C(=O)COc3ccc(Cl)cc3)CC2)nc2ccccc2c1=O [erastin]	0.581	0.273
CC(C)=CCC[C@](C)(O[C@@H]1O[C@H](CO)[C@@H](O)[C@H](O)[C@H]1O)[C@H]1CC[C@]2(C)[C@@H]1[C@H](O)C[C@@H]1[C@@]3(C)CC[C@H](O[C@@H]4O[C@H](CO)[C@@H](O)[C@H](O)[C@H]4O[C@@H]4O[C@H](CO)[C@@H](O)[C@H](O)[C@H]4O)C(C)(C)[C@@H]3CC[C@]12C [Ginsenoside Rd] + CCOc1ccccc1-n1c(C(C)N2CCN(C(=O)COc3ccc(Cl)cc3)CC2)nc2ccccc2c1=O [erastin]	0.355	0.317
O=C(O)c1ccnc(N2CC(O)(c3ccc(OCc4c(-c5c(Cl)cccc5Cl)noc4C4CC4)cc3Cl)C2)c1 [Cilofexor] + CCOc1ccccc1-n1c(C(C)N2CCN(C(=O)COc3ccc(Cl)cc3)CC2)nc2ccccc2c1=O [erastin]	0.577	0.692
O=C(NN1CCCCC1)c1nn(-c2ccc(Cl)cc2Cl)c(-c2ccc(C#Cc3ccc(C(F)(F)F)cc3)s2)c1CNS(=O)(=O)N1CCCC1 + CCOc1ccccc1-n1c(C(C)N2CCN(C(=O)COc3ccc(Cl)cc3)CC2)nc2ccccc2c1=O [erastin]	0.496	0.395
CCC(=O)O[C@]1(C(=O)CCl)[C@@H](C)C[C@H]2[C@@H]3C[C@H](F)C4=CC(=O)C=C[C@]4(C)[C@@]3(F)[C@@H](O)C[C@@]21C [Halobetasol Propionate] + CCOc1ccccc1-n1c(C(C)N2CCN(C(=O)COc3ccc(Cl)cc3)CC2)nc2ccccc2c1=O [erastin]	0.708	0.973
